Assay results taken from PubChem BioAssay.
Active and inactive are the calls of the source. Unless noted, no rule for the calls is given here.

Columns and labels:
[1] = test system: Wnt5a (protein binding on small-molecule microarray); test: small molecules binding Wnt5a protein – biophysical, small-molecule microarray, 635/667 nm fluorescence, primary screen (AID 1142); conditions: 635 nm fluorescence, higher = more signal;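 also: fluorescence read at 667 nm with signal to noise per printed feature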
[2] = ATP-based viability of Huh7 replicon cells – cell-based, CellTiter-Glo luminescence, basal, 48 h, cytotoxicity control for HCV replication inhibitor project, primary screen (AID 1143); conditions: Huh7 HCV replicon, CellTiter-Glo luminescence, 48 h, higher = more signal, called active from +8 up or from −8 down unless noted;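 also: Huh7 hepatoma cells carrying a hepatitis C replication reporter with no stimulus; test concentration not given here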
[3] = Pseudomonas biofilm growth suppression – PAO1 strain, BacTiter-Glo luminescence, LB-PBS, primary screen (AID 1144); conditions: P. aeruginosa PAO1 biofilm, 12 h, higher = more signal
[4] = basal CRE-LacZ reporter activity in PC12 – cell-based, unstimulated, primary screen (AID 1145); conditions: no forskolin, luminescence, 4.5 h; higher = more signal, called active from +8 up or from −8 down unless noted
[5] = forskolin-driven CRE-LacZ activity in PC12 – cell-based, CRE-LacZ reporter, forskolin-stimulated, primary screen (AID 1146); conditions: luminescence, 4.5 h; higher = more signal, called active from +8 up or from −8 down unless noted;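 also: PC12 cells with 6xCRE LacZ reporter stimulated by forskolin 10 µM; beta-galactosidase reporter signal reflecting CREB driven transcription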
[6] = target: Streptavidin (Streptomyces avidinii) (UniProt P22629); test: compounds binding control protein streptavidin – biophysical, small-molecule microarray, 635/667 nm fluorescence, artefact control for SMM compound annotation, primary screen (AID 1147); conditions: higher = more signal;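 also: signal reflects streptavidin binding to arrayed compounds as a control protein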
[7] = probe aInhba binding on compound microarray – biochemical, small-molecule microarray, 635/667 nm fluorescence, primary screen (AID 1148); conditions: higher = more signal; small-molecule microarray, probe aInhba, fluorescence unless noted;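 also: score merges 667nm spot fluorescence with signal-to-noise for antibody binding to printed compounds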
[8] = target: Torsin-1A (Homo sapiens) (UniProt O14656); test: TOR1A wild-type binding on microarray – cell lysate, small-molecule microarray, lysate, 635/667 nm, primary screen (AID 1149); conditions: COS7 hTOR1A-WT lysate, 635 nm fluorescence, higher = more signal
[9] = target: Torsin-1A (Homo sapiens) (UniProt O14656); test: torsin A mutant lysate binding on microarrays – cell lysate, small-molecule microarray, COS7 lysate, 635/667 nm fluorescence, primary screen (AID 1150); conditions: COS7 hTOR1A mutant lysate, 635 nm fluorescence, higher = more signal;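 also: score pools 667 nm emission and signal to noise measuring lysate protein binding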
[10] = test system: Sonic hedgehog protein (Shh); test: Sonic hedgehog microarray binding compounds – biochemical, small-molecule microarray, 635/667 nm fluorescence, primary screen (AID 1151); conditions: 635 nm fluorescence, higher = more signal;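 also: Shh protein binding to compounds spotted on small-molecule microarray slides; score combines spot fluorescence intensity with signal-to-noise across triplicate slides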
[11] = optical density shifts of acrAB sulA E. coli – strain DRC41, OD650, 48 h, E. coli filamentation inducer project, primary screen (AID 1152); conditions: higher = more signal, called active from +8 up or from −8 down unless noted;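 also: E. coli MC1000 strain DRC41 lacking acrAB efflux pump and sulA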
[12] = probe aLefty1 binding on compound microarray – biochemical, small-molecule microarray, 635/667 nm fluorescence, primary screen (AID 1153); conditions: higher = more signal; small-molecule microarray, probe aLefty1, fluorescence unless noted;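 also: score merges spot fluorescence with signal-to-noise ratio from the scanned slide images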
[13] = plasmodial surface anion channel blockers, osmotic lysis – cell-based, P. falciparum Indochina, OD700, 1 h, primary screen (AID 1154); conditions: P. falciparum Indochina infected RBC osmotic lysis; higher = more signal, called active from +8 up or from −8 down unless noted
[14] = plasmodial surface anion channel blockers, osmotic lysis – cell-based, P. falciparum Indochina, OD700, 2 h, primary screen (AID 1155);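 also: lysis reports solute entry through the parasite surface anion channel PSAC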; conditions: P. falciparum Indochina infected erythrocytes; higher = more signal, called active from +8 up or from −8 down unless noted
[15] = changes in parasitized red cell lysis, either direction – P. falciparum Indochina, OD700, 3 h, PSAC antagonist project, primary screen (AID 1156); conditions: P. falciparum-infected erythrocytes, osmotic lysis; higher = more signal, called active from +8 up or from −8 down unless noted
[16] = plasmodial surface anion channel blockers, osmotic lysis – cell-based, P. falciparum Indochina, OD700, 18 h, primary screen (AID 1157); conditions: P. falciparum Indochina infected erythrocytes, osmotic lysis OD700, 18 h; higher = more signal, called active from +8 up or from −8 down unless noted
[17] = S6 kinase pathway phospho-S6 level changes – cell-based, A549, cytoblot, luminescence, serum-stimulated, primary screen (AID 1158); conditions: 5 h, higher = more signal;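 also: serum-stimulated A549 lung adenocarcinoma cells; signal is phosphorylated S6 detected by cytoblot immunostaining with HRP secondary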
[18] = target: NADPH oxidase 2 (Homo sapiens) (UniProt P04839); test: compounds shifting NOX2 Amplex Red fluorescence – cell-based, HEK293-NOX2, PMA-stimulated, NOX inhibitor project, primary screen (AID 1159); conditions: 45 min; higher = more signal, called active from +8 up or from −8 down unless noted; also: test concentration not given here
[19] = target: NADPH oxidase 4 (Homo sapiens) (UniProt Q9NPH5); test: compounds shifting NOX4 Amplex Red fluorescence – cell-based, HEK293-NOX4, tetracycline-induced, NOX inhibitor project, primary screen (AID 1160); conditions: HEK293-NOX4, Amplex Red H2O2 fluorescence, 45 min; higher = more signal, called active from +8 up or from −8 down unless noted
[20] = target: NADPH oxidase 5 (Homo sapiens) (UniProt Q96PH1); test: compounds shifting NOX5 Amplex Red fluorescence – cell-based, HEK293-NOX5, NOX inhibitor project, primary screen (AID 1161); conditions: HEK293-NOX5, ionomycin, 45 min, higher = more signal
NADPH oxidase 5 (Homo sapiens), sequence (Q96PH1 whole entry, looked up): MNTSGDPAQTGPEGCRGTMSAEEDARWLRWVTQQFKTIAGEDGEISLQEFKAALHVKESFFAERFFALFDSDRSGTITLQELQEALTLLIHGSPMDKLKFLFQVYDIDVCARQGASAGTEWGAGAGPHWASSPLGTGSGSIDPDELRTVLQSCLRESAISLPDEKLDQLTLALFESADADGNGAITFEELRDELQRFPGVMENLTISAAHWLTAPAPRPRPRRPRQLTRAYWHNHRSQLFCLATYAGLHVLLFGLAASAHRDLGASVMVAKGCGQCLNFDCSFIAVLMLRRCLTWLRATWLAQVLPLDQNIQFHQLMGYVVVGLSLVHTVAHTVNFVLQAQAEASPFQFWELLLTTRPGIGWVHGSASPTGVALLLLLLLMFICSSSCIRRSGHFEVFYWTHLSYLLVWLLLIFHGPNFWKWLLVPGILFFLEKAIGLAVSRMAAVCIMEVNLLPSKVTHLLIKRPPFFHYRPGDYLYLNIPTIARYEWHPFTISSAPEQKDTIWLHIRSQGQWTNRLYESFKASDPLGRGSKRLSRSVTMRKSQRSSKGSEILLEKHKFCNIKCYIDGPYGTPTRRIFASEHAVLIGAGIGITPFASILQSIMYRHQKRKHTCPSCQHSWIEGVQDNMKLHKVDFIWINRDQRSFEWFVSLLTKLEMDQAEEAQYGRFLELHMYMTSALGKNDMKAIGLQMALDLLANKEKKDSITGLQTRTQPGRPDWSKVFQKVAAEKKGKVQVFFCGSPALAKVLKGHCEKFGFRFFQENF

NADPH oxidase 2 (Homo sapiens), sequence (P04839 whole entry, looked up): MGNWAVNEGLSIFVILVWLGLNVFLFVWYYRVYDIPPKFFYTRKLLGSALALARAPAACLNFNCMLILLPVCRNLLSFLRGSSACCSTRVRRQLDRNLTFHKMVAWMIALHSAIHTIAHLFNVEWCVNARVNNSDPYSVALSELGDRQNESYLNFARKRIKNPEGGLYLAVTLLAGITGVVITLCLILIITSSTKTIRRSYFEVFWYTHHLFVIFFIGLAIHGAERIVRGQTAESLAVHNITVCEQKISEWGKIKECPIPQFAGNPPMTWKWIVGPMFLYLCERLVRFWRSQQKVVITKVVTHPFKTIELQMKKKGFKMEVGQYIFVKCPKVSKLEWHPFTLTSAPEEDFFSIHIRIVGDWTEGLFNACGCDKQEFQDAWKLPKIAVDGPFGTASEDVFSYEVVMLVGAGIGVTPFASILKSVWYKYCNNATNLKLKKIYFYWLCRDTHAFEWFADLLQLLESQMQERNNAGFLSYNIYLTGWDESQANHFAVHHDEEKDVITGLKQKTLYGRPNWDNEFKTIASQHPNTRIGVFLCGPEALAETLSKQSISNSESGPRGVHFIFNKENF
Streptavidin (Streptomyces avidinii), sequence (P22629 whole entry, looked up): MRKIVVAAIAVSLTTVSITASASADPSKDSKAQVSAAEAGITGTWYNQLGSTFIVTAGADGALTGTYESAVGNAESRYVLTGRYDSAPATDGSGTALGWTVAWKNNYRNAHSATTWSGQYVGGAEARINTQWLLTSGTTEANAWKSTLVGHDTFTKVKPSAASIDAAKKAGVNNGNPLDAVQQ
Torsin-1A (Homo sapiens), sequence (O14656 whole entry, looked up): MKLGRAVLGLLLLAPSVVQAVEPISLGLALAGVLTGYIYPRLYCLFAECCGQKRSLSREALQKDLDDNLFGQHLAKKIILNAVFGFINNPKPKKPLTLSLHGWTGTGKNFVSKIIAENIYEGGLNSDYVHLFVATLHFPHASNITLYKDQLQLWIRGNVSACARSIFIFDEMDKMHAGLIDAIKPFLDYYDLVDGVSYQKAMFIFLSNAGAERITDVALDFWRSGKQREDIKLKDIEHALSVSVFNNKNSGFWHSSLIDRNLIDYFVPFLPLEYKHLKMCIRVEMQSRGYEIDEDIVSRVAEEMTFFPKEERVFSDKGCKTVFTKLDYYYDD
NADPH oxidase 4 (Homo sapiens), sequence (Q9NPH5 whole entry, looked up): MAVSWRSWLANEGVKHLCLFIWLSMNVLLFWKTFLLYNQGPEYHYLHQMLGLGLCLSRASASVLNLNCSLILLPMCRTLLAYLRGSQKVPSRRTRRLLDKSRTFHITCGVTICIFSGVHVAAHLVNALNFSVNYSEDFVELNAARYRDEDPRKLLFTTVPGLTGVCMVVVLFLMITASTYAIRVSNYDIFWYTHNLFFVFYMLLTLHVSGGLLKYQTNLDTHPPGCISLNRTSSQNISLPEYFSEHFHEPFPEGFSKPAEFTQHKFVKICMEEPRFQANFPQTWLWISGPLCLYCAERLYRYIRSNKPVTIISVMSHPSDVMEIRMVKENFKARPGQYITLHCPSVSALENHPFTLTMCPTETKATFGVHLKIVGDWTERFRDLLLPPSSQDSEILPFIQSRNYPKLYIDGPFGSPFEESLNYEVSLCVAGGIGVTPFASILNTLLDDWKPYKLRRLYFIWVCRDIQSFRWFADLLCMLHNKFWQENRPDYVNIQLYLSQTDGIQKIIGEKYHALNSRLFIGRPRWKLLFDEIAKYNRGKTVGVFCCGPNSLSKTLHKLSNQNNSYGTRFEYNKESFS

Row | Structure (SMILES) | composite z-score [1] | z-score [2] | z-score [3] | z-score [4] | z-score [5] | composite z-score [6] | composite z-score [7] | composite z-score [8] | composite z-score [9] | composite z-score [10] | z-score [11] | composite z-score [12] | z-score [13] | z-score [14] | z-score [15] | z-score [16] | z-score [17] | z-score [18] | z-score [19] | z-score [20]
1 | COc1cc2c(cc1O)C=[N+](C)CC2 | 0.182 | -1.29 (inactive) | -0.527 (inactive) | -0.438 (inactive) | -0.811 (inactive) | -0.306 | -0.152 | -1.31 | -1.25 | 1.65 | 1.13 (inactive) | -0.147 | 2.39 (inactive) | -0.687 (inactive) | 0.0284 (inactive) | -0.752 (inactive) | 2.42 | -3.74 (inactive) | -2.03 (inactive) | -2.13
2 | CN1CCc2nc(CO)c(CO)cc2C1 | 0.233 | -0.0958 (inactive) | 0.424 (inactive) | 1.37 (inactive) | -0.0826 (inactive) | 0.0991 | 0.0442 | -0.0701 | 0.557 | 0.424 | 0.0958 (inactive) | 0.0504 | 0.297 (inactive) | 0.538 (inactive) | -0.508 (inactive) | 0.101 (inactive) | -0.121 | 1.62 (inactive) | -1.25 (inactive) | -0.795
3 | COC(=O)[C@@]1(Cc2ccccc2)[C@H]2c3cc(C(=O)N(C)C)n(C)c3C[C@H]2CN1C(=O)c1ccccc1 | 0.253 | -0.782 (inactive) | 0.323 (inactive) | 0.194 (inactive) | 0.189 (inactive) | 1.78 | 0.0091 | 0.0264 | 1.51 | -0.916 | -0.741 (inactive) | 0.113 | 1.24 (inactive) | 0.373 (inactive) | 0.747 (inactive) | 0.617 (inactive) | 0.553 | 0.294 (inactive) | -0.0833 (inactive) | -2.5
4 | CN1CCC(c2ccc(CO)cc2)=CC1c1cccs1 (stereo not given) | -0.113 | -1.33 (inactive) | 0.196 (inactive) | 2.8 (inactive) | 0.158 (inactive) | -0.511 | -0.154 | 0.175 | 0.367 | 1.7 | -0.0115 (inactive) | -0.0111 | 5.23 (inactive) | 0.366 (inactive) | 0.377 (inactive) | 0.528 (inactive) | -0.594 | -0.822 (inactive) | -1.01 (inactive) | -1.21
5 | COC(=O)[C@@]1(Cc2ccc(F)cc2)[C@H]2c3cc(C(=O)N(C)C)[nH]c3C[C@H]2CN1C(=O)c1ccccc1 | 0.163 | -0.108 [setting not given] (inactive) | 0.208 (inactive) | -0.754 [setting not given] (inactive) | -0.0669 [setting not given] (inactive) | 0.134 | 0.143 [setting not given] | 0.181 | 0.252 | -0.879 | -0.652 [setting not given] (inactive) | 0.0738 [setting not given] | 1.37 [setting not given] (inactive) | 0.0978 [setting not given] (inactive) | 0.219 [setting not given] (inactive) | 0.641 [setting not given] (inactive) | -0.393 | 0.33 [setting not given] (inactive) | 0.502 [setting not given] (inactive) | -0.936
6 | CN1CCC(c2ccc(CO)cc2)=CC1C1CC1 (stereo not given) | -0.103 | -0.209 (inactive) | 0.656 (inactive) | 3.78 (inactive) | 0.54 (inactive) | -0.333 | -0.101 | 0.309 | 0.431 | 1.85 | -0.492 (inactive) | 0.103 | 0.899 (inactive) | 0.0137 (inactive) | -0.38 (inactive) | 0.0864 (inactive) | -1.04 | -0.477 (inactive) | -0.169 (inactive) | -0.0858
7 | COC(=O)[C@@]1(Cc2ccccc2)[C@H]2c3cc(C(=O)N(C)C)[nH]c3C[C@H]2CN1C(=O)c1ccccc1 | 0.155 | -0.167 (inactive) | -0.0166 (inactive) | -0.368 (inactive) | -0.897 (inactive) | -0.033 | -0.147 | -0.816 | -0.317 | -0.836 | -1.41 (inactive) | 0.802 | 1.11 (inactive) | 0.322 (inactive) | 0.337 (inactive) | 0.766 (inactive) | -0.519 | 0.434 (inactive) | 0.0256 (inactive) | -3.03
8 | CCOC(=O)[C@H]1CC=C2C(=O)Oc3ccccc3[C@@H]21 | -0.652 | -1.22 (inactive) | -0.473 (inactive) | -0.228 (inactive) | 1.7 (inactive) | -0.521 | -0.0405 | -2.41 | -1.59 | -0.528 | -0.59 (inactive) | -0.106 | 1.27 (inactive) | 0.804 (inactive) | 0.458 (inactive) | 0.708 (inactive) | -0.395 | 0.00603 (inactive) | -0.285 (inactive) | -0.275
